In PubChem BioAssay (Tox21):
Results filed as inconclusive are left out. Calls of active or inactive are those of the source. Unless noted, calls follow the shape of the dose curve; as a rule, active = well fitted curve in the direction sought with a large enough effect in the repeat runs; inconclusive = weak or mixed curves; inactive = no such curve, though single readings can be large; an effect the other way counts as inactive or inconclusive.

Experiments:
[1] = qHTS assay to identify small molecule antagonists of the vitamin D receptor (VDR) signaling pathway - cell viability counter screen (AID 743225); also: % is scaled to controls: 0 for no effect and ±100 for the full control effect; nearly all actives have a fitted effect of over 50% in size
Method in brief: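 Luminescent cell viability (CellTiter-Glo) in VDR-bla HEK 293T cells after 16 h compound exposure at 37C in the presence of 3 nM final 1-alpha,25-dihydroxy vitamin D3.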

[2] = qHTS assay to identify small molecule agonists of the NFkB signaling pathway (AID 1159509; active = well fitted curve in the direction sought with a large enough effect in the signal ratio in the repeat runs, not every such curve was filed as active; the % refers to the signal ratio; also: series mostly up to about 61 µM; % is scaled to controls: 0 for no effect and ±100 for the full control effect)
Method in brief: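 NFkB-bla ME-180 cells with a beta-lactamase reporter under an NF-kB response element were plated overnight, treated with compounds in DMSO for 5 hr at 37 C, then loaded with FRET substrate for 1.5 hr at room temperature.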

[3] = qHTS assay to identify small molecule agonists of the NFkB signaling pathway - cell viability counter screen (AID 1159515; calls by dose curve; also: series mostly up to about 61 µM; % is scaled to controls: 0 for no effect and ±100 for the full control effect; nearly all actives have a fitted effect of over 55% in size)
Method in brief: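 5 hr compound treatment of NFkB-bla ME-180 cells (2,000/well, seeded overnight beforehand), followed by reporter substrate for 1.5 hr. CellTiter-Glo added afterward; luminescence after 30 min RT.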

[4] = qHTS assay to identify small molecule agonists of the endoplasmic reticulum stress response signaling pathway (AID 1159516; active = well fitted activation curve with a large enough effect in the signal ratio in the repeat runs, not every such curve was filed as active; the % refers to the signal ratio; also: % is scaled to controls: 0 for no effect and ±100 for the full control effect)
Method in brief: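 Reporter HeLa cells (ESRE-beta-lactamase) underwent 5 hr compound incubation at 37 C and 5% CO2 in quantitative HTS format. Detection followed 2 hr of FRET substrate loading at room temperature.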

[5] = qHTS assay to identify small molecule antagonists of the retinoid-related orphan receptor gamma (ROR-gamma) signaling pathway - cell viability counter screen (AID 1159520); also: % is scaled to controls: 0 for no effect and ±100 for the full control effect; nearly all actives have a fitted effect of over 50% in size
Method in brief: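 Tet-on ROR gamma CHO cells were given compounds for 2 hr, then doxycycline hyclate at 1 uM final, and incubated 16 hr at 37 C. Viability was measured as ATP content by CellTiter-Glo luminescence.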

[6] = target: Nuclear receptor ROR-gamma (Homo sapiens) (UniProt P51449); test: qHTS assay to identify small molecule antagonists of the retinoid-related orphan receptor gamma (ROR-gamma) signaling pathway (AID 1159521;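 also: CHO cells with doxycycline inducible ROR-gamma driving an RORE luciferase reporter; top concentration of the series differs between compounds; % is scaled to controls: 0 for no effect and ±100 for the full control effect; nearly all actives have a fitted effect of over 50% in size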)
Method in brief: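 CHO cells expressing RORγ under a TET-on promoter, luciferase under RORE control. Dox 1 uM final, 16 h; compounds added 2 h prior. Luminescence decrease measured.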

[7] = qHTS assay to identify small molecule agonists of the AP-1 signaling pathway - cell viability counter screen (AID 1159525; calls by dose curve; also: nearly all actives have a fitted effect of over 55% in size)
Method in brief: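 AP-1-bla ME-180 cells in Opti-MEM with 0.5% dialyzed FBS, compound exposure 5 h at 37 C in 15-point titration. Viability read in the same wells as ATP content by CellTiter-Glo luminescence, normalised to tetra-n-octylammonium bromide and DMSO controls.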

[8] = qHTS assay to identify small molecule agonists of the AP-1 signaling pathway (AID 1159526; calls by dose curve; also: % is scaled to controls: 0 for no effect and ±100 for the full control effect)
[9] = target: Retinoic acid receptor RXR-alpha (Homo sapiens) (UniProt P19793); test: qHTS assay to identify small molecule agonists of the RXR signaling pathway (AID 1159527; calls by dose curve; also: % is scaled to controls: 0 for no effect and ±100 for the full control effect; nearly all actives have a fitted effect of over 35% in size)
Retinoic acid receptor RXR-alpha (Homo sapiens), sequence (P19793 whole entry, looked up): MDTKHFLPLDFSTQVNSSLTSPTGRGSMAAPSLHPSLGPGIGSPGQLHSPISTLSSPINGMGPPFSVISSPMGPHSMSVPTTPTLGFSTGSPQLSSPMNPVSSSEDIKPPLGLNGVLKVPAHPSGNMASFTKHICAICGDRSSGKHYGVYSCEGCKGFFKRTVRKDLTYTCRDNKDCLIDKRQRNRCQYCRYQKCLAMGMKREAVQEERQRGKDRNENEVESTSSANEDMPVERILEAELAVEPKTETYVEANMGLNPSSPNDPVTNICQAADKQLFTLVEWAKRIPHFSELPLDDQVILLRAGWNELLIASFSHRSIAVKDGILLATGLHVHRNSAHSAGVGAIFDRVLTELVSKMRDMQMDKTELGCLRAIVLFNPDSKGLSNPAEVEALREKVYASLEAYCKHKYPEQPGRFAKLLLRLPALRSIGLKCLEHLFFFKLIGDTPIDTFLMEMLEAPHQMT
Method in brief: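 Beta-lactamase reporter assay, agonist format. Engineered HEK 293T line, charcoal-stripped FBS at 2%, overnight (16 hr) exposure, fluorescence at 460 and 530 nm after 405 nm excitation.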

[10] = qHTS assay to identify small molecule agonists of the RXR signaling pathway - cell viability counter screen (AID 1159529);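 also: HEK 293T cells carrying an RXR-alpha UAS beta-lactamase reporter; series mostly up to about 77 µM; % is scaled to controls: 0 for no effect and ±100 for the full control effect; nearly all actives have a fitted effect of over 50% in size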
Method in brief: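 Same-well viability check after the LiveBLAzer FRET read: CellTiter-Glo added, luminescence measured after 30 min at room temperature. Reporter HEK 293T cells had been treated with compounds for 16 hr following a 5 hr preincubation.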

[11] = qHTS assay to identify small molecule antagonists of the retinoid acid receptor (RAR) signaling pathway - cell viability counter screen (AID 1159551); also: % is scaled to controls: 0 for no effect and ±100 for the full control effect; nearly all actives have a fitted effect of over 35% in size
Method in brief: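 Seed C3RL4 cells; next day add compound, then retinol to 1 uM final; incubate 6 h at 37 C; add CellTiter-Glo; read luminescence after 30 min at RT.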

[12] = qHTS assay to identify small molecule antagonists of the retinoic acid receptor (RAR) signaling pathway (AID 1159552)
Method in brief: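 Readout: luciferase luminescence, 30 min post-reagent at RT. Setup: C3RL4 RARE reporter cells, compounds plus retinol 1 uM final, 6 hr incubation at 37 C and 5% CO2.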

[13] = qHTS assay to identify small molecule agonists of the retinoic acid receptor (RAR) signaling pathway (AID 1159553); also: % is scaled to controls: 0 for no effect and ±100 for the full control effect
Method in brief: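 Activation of retinol signaling was monitored via a RARE luciferase reporter in C3RL4 cells. After 6 hr compound treatment at 37 C, detection reagent was added for 30 min at room temperature before luminescence reading.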

[14] = qHTS assay to identify small molecule agonists of the vitamin D receptor (VDR) signaling pathway - cell viability counter screen (AID 743224)
Method in brief: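 Here cell health was gauged by luminescent ATP detection (CellTiter-Glo, 30 min RT) in VDR-bla cells that had been incubated with test compounds for 16 h at 37C and 5% CO2.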

CC(C)(C(=O)c1cccnc1)c1cccnc1
inactive: Potency [1] | outcome [2] | Potency [3] | Potency [4] | Potency [5] | Potency [6] | Potency [7] | outcome [8] | Potency [9] | Potency [10] | Potency [11] | Potency [12] | Potency [13]

CCCCCCCCCCCCCOC(=O)CCSCCC(=O)OCCCCCCCCCCCCC
inactive: Potency [1] | outcome [2] | Potency [3] | Potency [4] | activity, negative = cytotoxicity [5] 0.433% [at 19 µM] | activity change, negative = inhibition [6] -3.96% [at 19 µM] | viability change, negative = cytotoxic [7] -10.6% [at 15.8 µM] | activation [8] -14.2% [at 15.8 µM] | activation [9] 4.41% [at 15.8 µM] | activity change, negative = cytotoxicity [10] 10.7% [at 15.8 µM] | activity change, negative = cytotoxicity [11] 3.2% [at 19 µM] | activity, negative = inhibition [12] -11.1% [at 19 µM] | Potency [13]

O=C(O)CCC(=O)OC[C@@H](NC(=O)C(Cl)Cl)[C@H](O)c1ccc([N+](=O)[O-])cc1
inactive: Potency [14] | Potency [1] | outcome [2] | Potency [3] | Potency [4] | Potency [5] | Potency [6] | Potency [7] | outcome [8] | Potency [9] | Potency [10] | Potency [11] | Potency [12] | Potency [13]

CC[C@H]1OC(=O)[C@H](C)[C@@H](O[C@H]2C[C@@](C)(OC)[C@@H](O)[C@H](C)O2)[C@H](C)[C@@H](O[C@@H]2O[C@H](C)C[C@H](N(C)C)[C@H]2O)[C@](C)(O)C[C@@H](C)/C(=N\OCOCCOC)[C@H](C)[C@@H](O)[C@]1(C)O
inactive: outcome [2] | Potency [3] | Potency [4] | Potency [5] | Potency [6] | Potency [7] | outcome [8] | Potency [9] | Potency [10] | Potency [11] | Potency [13]

c1ccc(CNc2ncnc3c2ncn3C2CCCCO2)cc1 (configuration not stated)
inactive: Potency [1] | outcome [2] | Potency [3] | Potency [4] | Potency [5] | Potency [6] | Potency [7] | outcome [8] | Potency [9] | Potency [10] | Potency [11] | Potency [12]

O=C(O)CCS
inactive: Potency [14] | Potency [1] | outcome [2] | Potency [3] | Potency [4] | Potency [5] | Potency [6] | Potency [7] | outcome [8] | Potency [9] | Potency [10] | Potency [11] | Potency [12]

O=P(O)(O)Oc1ccccc1
inactive: Potency [14] | Potency [1] | outcome [2] | Potency [3] | Potency [4] | Potency [5] | Potency [6] | Potency [7] | outcome [8] | Potency [9] | Potency [10] | Potency [11] | Potency [12] | Potency [13]

O=S(=O)(Cl)c1c(Cl)cccc1Cl
inactive: Potency [14] | Potency [1] | outcome [2] | Potency [3] | Potency [4] | Potency [5] | Potency [6] | Potency [7] | outcome [8] | Potency [9] | Potency [10] | Potency [11] | Potency [12] | Potency [13]

O=C(c1ccccc1)C1CCC1
inactive: Potency [14] | Potency [1] | outcome [2] | Potency [3] | Potency [4] | Potency [5] | Potency [6] | Potency [7] | outcome [8] | Potency [9] | Potency [10] | Potency [11] | Potency [12]
